Measured values reported in PubChem BioAssay (Tox21).
“And” between values parts separate entries of the source, which are not always exact repeats. Equal values may be shown once. Results filed as inconclusive are left out. The source holds several records for some structures; these can differ, active in one and inactive in another. The source made the active and inactive calls. Unless noted, the call rests on the fitted dose curve.

Assays:
[1] = Nuclear factor erythroid 2-related factor 2/antioxidant responsive element (Nrf2/ARE) small molecule agonists: qHTS cell viability counter screen in human keratinocytes (AID 1919968; active means well fitted curve in the direction sought with a large enough effect in the repeat runs; an effect the other way counts as inactive or inconclusive; further: nearly all actives have a fitted effect of over 55% in size; further: potency means the concentration at half of the fitted maximal effect)
Outline: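 Cytotoxicity was multiplexed with the Nrf2/ARE luciferase assay in the same wells. Stably transfected HaCaT keratinocytes were treated with test compounds for 23 h at 37 C. Cell viability was then measured by CellTiter-Fluor fluorescence.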

[2] = Nuclear factor erythroid 2-related factor 2/antioxidant responsive element (Nrf2/ARE) small molecule agonists: luciferase reporter gene qHTS assay in human keratinocytes (AID 1919969); further: nearly all actives have a fitted effect of over 35% in size; further: potency means the concentration at half of the fitted maximal effect
[3] = target: Gonadotropin-releasing hormone receptor (Homo sapiens) (UniProt P30968); assay: Human gonadotropin-releasing hormone receptor (GnRHR) small molecule agonists, calcium flux assay in GnRHR-HEK293 cells (AID 1920063); further: nearly all actives have a fitted effect of over 35% in size
Chain of Gonadotropin-releasing hormone receptor (Homo sapiens) (P30968 whole entry, looked up): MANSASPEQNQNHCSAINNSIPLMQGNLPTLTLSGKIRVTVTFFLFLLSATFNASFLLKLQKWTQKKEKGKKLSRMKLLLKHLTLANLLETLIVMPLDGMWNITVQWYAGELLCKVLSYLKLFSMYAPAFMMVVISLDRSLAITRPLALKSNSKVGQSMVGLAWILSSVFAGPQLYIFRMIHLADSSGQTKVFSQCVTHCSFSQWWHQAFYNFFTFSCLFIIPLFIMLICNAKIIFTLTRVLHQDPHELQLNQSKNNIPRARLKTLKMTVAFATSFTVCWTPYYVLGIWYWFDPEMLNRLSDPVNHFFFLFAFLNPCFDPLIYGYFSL
Outline: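 Agonist activity was measured as intracellular calcium flux in HEK293 cells engineered to stably express human GnRHR. After dye loading for 1 hour at 37 C, compounds in DMSO were added and fluorescence was followed for 3 minutes.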

[4] = target: KiSS-1 receptor (Homo sapiens) (UniProt Q969F8); assay: Human kisspeptin (KISS1R) small molecule agonists, calcium flux assay in KISS1R-HEK293 cells (AID 1920064; active means well fitted curve in the direction sought with a large enough effect in the repeat runs; an effect the other way counts as inactive or inconclusive)
Chain of KiSS-1 receptor (Homo sapiens) (Q969F8 whole entry, looked up): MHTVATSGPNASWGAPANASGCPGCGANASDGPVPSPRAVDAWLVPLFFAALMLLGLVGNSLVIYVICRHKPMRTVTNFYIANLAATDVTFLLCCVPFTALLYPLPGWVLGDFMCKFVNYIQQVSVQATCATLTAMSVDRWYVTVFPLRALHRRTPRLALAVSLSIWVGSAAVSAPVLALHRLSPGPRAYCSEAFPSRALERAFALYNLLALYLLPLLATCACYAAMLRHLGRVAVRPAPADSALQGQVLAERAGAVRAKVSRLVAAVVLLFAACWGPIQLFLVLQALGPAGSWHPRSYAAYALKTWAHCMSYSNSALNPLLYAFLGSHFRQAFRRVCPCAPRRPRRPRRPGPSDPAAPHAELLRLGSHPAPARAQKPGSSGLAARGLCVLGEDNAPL
Outline: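 Agonist activity is monitored as intracellular calcium rise in engineered HEK293 cells carrying human KISS1R. Cells are dye-loaded for 1 h at 37 C before compound addition, and fluorescence is recorded for 3 min.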

[5] = G protein-coupled receptor (GPCR) small molecule agonists, calcium flux assay: HEK293 wild type cell line counter screen (AID 1920065)
Outline: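 Seed cells, incubate 18 h (37 C, 5% CO2); add calcium dye, 1 h at 37 C; pin-transfer compounds, ATP control or DMSO; read fluorescence 480/540 nm each second for 3 min.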

[6] = p53 small molecule agonists, cell-based qHTS assay with human liver microsomes (AID 1963577);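 further: p53 response element beta-lactamase reporter cells with liver microsomes plus NADPH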
Outline: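 Reporter activation was measured by LiveBLAzer fluorescence intensity in p53RE-bla cells, which had been exposed to compounds for 16 h at 37 C alongside 0.5 mg/mL human liver microsomes and 0.5 mg/mL NADPH (final concentrations).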

[7] = p53 small molecule agonists, cell-based qHTS assay with rat liver microsomes (AID 1963578)
Outline: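 Compound in DMSO added to p53RE-bla cells 5 h post-plating; rat microsomes/NADPH 0.5 mg/mL final; 16 h, 37 C; LiveBLAzer 2 h RT.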

[8] = p53 small molecule agonists, cell-based qHTS assay with human liver microsomes: qHTS cell viability counter screen (AID 1963579); further: nearly all actives have a fitted effect of over 45% in size
Outline: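 HLM-supplemented (0.5 mg/mL final) and NADPH-supplemented (0.5 mg/mL final) p53RE-bla cultures, 4,000 cells per well, were dosed with compounds in DMSO for 16 h at 37 C; luminescent ATP detection (CellTiter-Glo, 30 min, room temperature) quantified surviving cells.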

[9] = p53 small molecule agonists, cell-based qHTS assay with rat liver microsomes: qHTS cell viability counter screen (AID 1963580); further: nearly all actives have a fitted effect of over 45% in size
Outline: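 Rat liver microsome (0.5 mg/mL final) and NADPH (0.5 mg/mL final) co-incubation with compounds for 16 h at 37 C on HCT-116 p53RE-bla cells; cytotoxicity taken from intracellular ATP luminescence.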

[10] = target: 5-hydroxytryptamine receptor 2A (Homo sapiens) (UniProt P28223); assay: 5-hydroxytryptamine receptor 2A (HTR2A) small molecule antagonists, cell-based qHTS assay (AID 1963586); further: nearly all actives have a fitted effect of over 45% in size
Chain of 5-hydroxytryptamine receptor 2A (Homo sapiens) (P28223 whole entry, looked up): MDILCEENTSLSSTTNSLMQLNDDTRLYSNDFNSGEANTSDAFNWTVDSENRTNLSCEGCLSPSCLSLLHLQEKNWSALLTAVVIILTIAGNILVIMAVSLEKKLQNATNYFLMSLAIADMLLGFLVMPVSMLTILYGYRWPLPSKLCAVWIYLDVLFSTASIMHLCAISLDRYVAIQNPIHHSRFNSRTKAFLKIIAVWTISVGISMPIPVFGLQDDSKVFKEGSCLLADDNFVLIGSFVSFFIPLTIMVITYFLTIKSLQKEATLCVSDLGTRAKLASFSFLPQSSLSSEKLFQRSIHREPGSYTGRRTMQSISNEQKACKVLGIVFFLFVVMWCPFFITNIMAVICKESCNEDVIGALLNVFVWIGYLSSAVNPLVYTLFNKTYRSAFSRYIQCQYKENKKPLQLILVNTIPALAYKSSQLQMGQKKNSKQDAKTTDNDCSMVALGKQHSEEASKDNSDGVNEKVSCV
Outline: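 CHO cells stably expressing human HTR2A were plated for 18 h at 37 C, then loaded with calcium dye for 1 h. Compounds were preincubated 5 min at room temperature before DOI (4 nM solution) was added. Kinetic fluorescence was read for 3 min.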

[11] = target: Muscarinic acetylcholine receptor M1 (Homo sapiens) (UniProt P11229); assay: Cholinergic receptor muscarinic 1 (CHRM1) small molecule antagonists, cell-based qHTS assay (AID 1963588); further: nearly all actives have a fitted effect of over 40% in size; further: potency means the concentration at half of the fitted maximal effect
Chain of Muscarinic acetylcholine receptor M1 (Homo sapiens) (P11229 whole entry, looked up): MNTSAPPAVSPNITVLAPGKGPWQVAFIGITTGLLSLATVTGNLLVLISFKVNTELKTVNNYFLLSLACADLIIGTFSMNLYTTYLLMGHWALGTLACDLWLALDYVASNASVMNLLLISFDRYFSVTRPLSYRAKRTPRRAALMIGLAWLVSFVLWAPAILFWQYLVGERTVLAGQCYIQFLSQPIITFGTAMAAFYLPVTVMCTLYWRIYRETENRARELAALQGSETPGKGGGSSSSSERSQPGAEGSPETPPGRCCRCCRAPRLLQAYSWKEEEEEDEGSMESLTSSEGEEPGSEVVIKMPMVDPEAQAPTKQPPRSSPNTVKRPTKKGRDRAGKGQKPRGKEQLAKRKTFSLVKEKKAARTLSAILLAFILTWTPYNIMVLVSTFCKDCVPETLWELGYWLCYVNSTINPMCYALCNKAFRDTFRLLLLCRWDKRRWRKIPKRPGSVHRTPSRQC
Outline: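 Compounds were tested at 15 concentrations in three independent runs. Dye-loaded CHRM1-CHO cells were exposed 5 min at room temperature before stimulation by acetylcholine added at 50nM. Intracellular calcium was read kinetically on FDSS for 3 min.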

[12] = target: Muscarinic acetylcholine receptor M1 (Homo sapiens) (UniProt P11229); assay: Cholinergic receptor muscarinic 1 (CHRM1) small molecule agonists, cell-based qHTS assay (AID 1963589); further: nearly all actives have a fitted effect of over 35% in size
Outline: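 Cells were plated and incubated 18 h at 37 C/5% CO2, loaded with calcium dye for 1 h at 37 C, then treated with compounds in DMSO. Fluorescence was recorded kinetically at 1 sec intervals.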

[13] = cAMP Responsive Elements (CRE) small molecule agonists, cell-based qHTS assay (AID 1963590)
Outline: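 Cells carrying a CRE-driven beta-lactamase reporter (HEK 293T) are seeded, incubated overnight (18 h), and treated with test compounds for 3 h at 37 C; reporter activity is then detected with a FRET substrate after 2 h at room temperature.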

[14] = target: Beta-2 adrenergic receptor (Homo sapiens) (UniProt P07550); assay: Adrenergic beta2 receptor (ADRB2) small molecule antagonists, cell-based qHTS assay (AID 1963592); further: series mostly up to about 92 µM; nearly all actives have a fitted effect of over 50% in size
Chain of Beta-2 adrenergic receptor (Homo sapiens) (P07550 whole entry, looked up): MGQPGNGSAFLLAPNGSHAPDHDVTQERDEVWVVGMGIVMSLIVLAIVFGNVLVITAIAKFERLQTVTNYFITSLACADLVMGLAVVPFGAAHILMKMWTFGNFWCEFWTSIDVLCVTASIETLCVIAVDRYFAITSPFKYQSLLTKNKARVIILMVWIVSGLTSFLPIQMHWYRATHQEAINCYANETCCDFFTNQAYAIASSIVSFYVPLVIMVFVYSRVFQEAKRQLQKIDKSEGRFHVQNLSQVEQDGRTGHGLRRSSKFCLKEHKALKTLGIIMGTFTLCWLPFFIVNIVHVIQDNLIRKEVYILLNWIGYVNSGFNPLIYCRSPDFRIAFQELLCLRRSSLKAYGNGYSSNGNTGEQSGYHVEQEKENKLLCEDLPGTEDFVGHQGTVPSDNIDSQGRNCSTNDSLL
Outline: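 Assay format: CHO-ADRB2 cells, 18-20hr seeding at 37C/5% CO2, then compound plus 1nM isoproterenol agonist mix for 0.5hr RT. Homogeneous time-resolved fluorescence cAMP detection after 1hr, expressed as 665/615 nm ratio.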

[15] = target: D(2) dopamine receptor (Homo sapiens) (UniProt P14416); assay: Dopamine D2 receptor (DRD2) small molecule agonists, cell-based qHTS assay (AID 1963594); further: nearly all actives have a fitted effect of over 35% in size
Chain of D(2) dopamine receptor (Homo sapiens) (P14416 whole entry, looked up): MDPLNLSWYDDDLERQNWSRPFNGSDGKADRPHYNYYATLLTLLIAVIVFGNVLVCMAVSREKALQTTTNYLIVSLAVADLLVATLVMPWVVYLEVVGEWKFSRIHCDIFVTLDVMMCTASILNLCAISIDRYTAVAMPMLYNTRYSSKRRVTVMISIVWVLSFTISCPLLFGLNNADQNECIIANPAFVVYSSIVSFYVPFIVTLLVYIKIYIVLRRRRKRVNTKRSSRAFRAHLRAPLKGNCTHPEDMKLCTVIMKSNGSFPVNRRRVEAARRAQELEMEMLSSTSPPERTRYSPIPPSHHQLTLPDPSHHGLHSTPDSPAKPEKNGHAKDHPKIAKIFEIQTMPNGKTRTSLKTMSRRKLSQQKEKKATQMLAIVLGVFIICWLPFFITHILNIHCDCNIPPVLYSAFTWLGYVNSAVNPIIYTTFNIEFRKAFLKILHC
Outline: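 cAMP accumulation in DRD2-HEK293 cells measured by HTRF after 1 h detection; compounds added 10 min before NKH477 (200nM […]) forskolin-analogue stimulation, 30 min at room temperature, with Ro20-1724 present at 0.1 mM final.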

[16] = target: D(2) dopamine receptor (Homo sapiens) (UniProt P14416); assay: Dopamine D2 receptor (DRD2) small molecule antagonists, cell-based qHTS assay (AID 1963595; active means well fitted inhibition curve with a large enough effect in the signal ratio in the repeat runs, with a control signal flat; the % refers to the signal ratio)
Outline: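 DRD2-HEK293; 0.1 mM Ro20-1724; cpd 10 min RT; NKH477 200 nM + quinpirole 12 nM, 30 min RT; HTRF cAMP (cAMP-d2/anti-cAMP cryptate), 665/620 nm ratio after 1 h.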

[17] = p53 small molecule agonists, cell-based qHTS assay (AID 1963582; active means well fitted activation curve with a large enough effect in the signal ratio in the repeat runs, not every such curve was filed as active; the % refers to the signal ratio)
Outline: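 Cells carrying a p53-responsive bla reporter are treated with test compounds for 16 h at 37 C; beta-lactamase activity is then detected with LiveBLAzer B/G FRET substrate after 2 h at room temperature.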

[18] = target: 5-hydroxytryptamine receptor 2A (Homo sapiens) (UniProt P28223); assay: 5-hydroxytryptamine receptor 2A (HTR2A) small molecule agonists, cell-based qHTS assay (AID 1963587); further: nearly all actives have a fitted effect of over 30% in size
Outline: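 Kinetic calcium-flux fluorescence (2 min, 1 sec intervals) after compound addition in agonist mode. HTR2A-CHO cells were cultured 18 h, then dye-loaded 1 h at 37 C.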

[19] = cAMP Responsive Elements (CRE) small molecule antagonists, cell-based qHTS assay (AID 1963591; active means well fitted inhibition curve with a large enough effect in the signal ratio in the repeat runs, not every such curve was filed as active; the % refers to the signal ratio)
Outline: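 Cells (CRE-bla HEK 293T, DMEM with 10% dialyzed FBS and 25 mM HEPES) are seeded and incubated 18 h. Compounds are added with NKH477 agonist at 0.25 uM final for 3 h, then FRET substrate for 2 h.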

[20] = target: Beta-2 adrenergic receptor (Homo sapiens) (UniProt P07550); assay: Adrenergic beta2 receptor (ADRB2) small molecule agonists, cell-based qHTS assay (AID 1963593);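 further: CHO cells stably overexpressing human ADRB2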
Outline: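 CHO cells stably over-expressing ADRB2 were plated overnight at 37C, then dosed with compounds plus a stimulation mix containing 100uM IBMX and 25uM Ro-20-1724 for 0.5hr at room temperature. cAMP was measured by HTRF competition, 1hr.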

Measured: Potency

CCCCCCCCCCCCCCC(=O)O
not listed: [17] | [18] | [19] | [20]
inactive: all other assays above

Cc1ccc(O)c([N+](=O)[O-])c1
inactive: all assays above

CCOC(=O)[C@H](CCc1ccccc1)N[C@@H](C)C(=O)N1C(=O)N(C)C[C@H]1C(=O)O
not listed: [14] | [20]
inactive: all other assays above

CN1[C@@H]2CC[C@H]1CC(NC(=O)n1c(=O)[nH]c3ccccc31)C2 (some centres undefined)
not listed: [20]
inactive: all other assays above

CC(C)OC(C)C
not listed: [19]
inactive: all other assays above

NCc1cccc(CN)c1
not listed: [11] | [17]
inactive: all other assays above

CCC(C)(C)C1CCC(OC)CC1 (centres undefined)
inactive: all assays above

Cc1cc(C)c(C(=O)O)c(C)c1
not listed: [10] | [13] | [16] | [17]
inactive: all other assays above

CN1N=C(C(N)=O)CCC1=O
inactive: all assays above

Nc1ncnc2c1ncn2Cc1c(F)cccc1Cl
not listed: [15]
inactive: all other assays above

c1ccc(SCCSc2ccccc2)cc1
active: [2] 12.1 µM
not listed: [20]
inactive: all other assays above

COC(=O)c1cc(Cl)ccc1OC
inactive: all assays above

O=C(O)c1cc(-c2ccccc2)nc2ccccc12
not listed: [13] | [17] | [18]
inactive: all other assays above

Oc1ccc(C(c2ccc(O)cc2)C(Cl)(Cl)Cl)cc1
active: [1] 60.9 µM and 54.5 µM | [2] 27.3 µM
not listed: [11] | [13] | [14] | [17] | [18] | [20]
inactive: all other assays above

CCOC(=O)c1cccc(N)c1
not listed: [15]
inactive: all other assays above

CCCOCCO
inactive and 12.5 nM (active): [11]
inactive: all other assays above
